Assay results from the supplement of paper PMC10933113.
± gives the uncertainty stated by the source.

Tested on: THP-1
Experiment: CD54 surface expression induction over DMSO control (% over DMSO); higher = stronger dendritic cell activation
Details: exposure time: 24 h
Description: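 hCLAT-like CD54 and CD86 surface expression on THP1 cells after 24 h exposure at a single concentration (highest non-cytotoxic concentration, or 100-200 µM if not cytotoxic). Flow cytometry (iQue) was run on 5,000 live cells.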

Row | SMILES | CD54 surface expression induction
1 | CCOc1ccc2nc(S(N)(=O)=O)sc2c1 [Ethoxzolamide] (200 µM) | 3.81 ± 6
2 | [Cl][Bi]([Cl])([c]1ccccc1)([c]1ccccc1)[c]1ccccc1 [Triphenylbismuthine dichloride] (10 µM) | 15.8 ± 5
3 | O=C(Oc1ccccc1)c1cccc(C(=O)Oc2ccccc2)c1 [Diphenyl isophthalate] (200 µM) | -2.76 ± 5
4 | Nc1cc(-c2ccncc2)c[nH]c1=O [Amrinone] (100 µM) | -1.65 ± 0.59
5 | Cc1ccc2c(c1[N+](=O)[O-])C(=O)c1ccccc1C2=O [2-Methyl-1-nitroanthraquinone] (10 µM) | 4.18 ± 2.8
6 | C/C=C/C=C/C=O [2,4-Hexadienal] (200 µM) | 9.31 ± 6.7
7 | CCCCCCCCCCCCN(CCO)CCO [Lauryldiethanolamine] (10 µM) | -10.1 ± 4.7
8 | O=c1[nH]sc2cc(Cl)ccc12 [Ticlatone] (10 µM) | -4.79 ± 7.2
9 | Nc1nnc(-c2ccc([N+](=O)[O-])o2)o1 [2-Amino-5-(5-nitro-2-furyl)-1,3,4-oxadiazole] (10 µM) | -7.68 ± 3.2
10 | c1ccc(-c2ccccn2)nc1 [2,2'-Dipyridyl] (200 µM) | -9.09 ± 20
11 | Oc1ccc(/C=C/c2cc(O)cc(O)c2)cc1 [Resveratrol] (100 µM) | 1.74 ± 6.8
12 | CCCCCCCCCCC=CC1CC(=O)OC1=O (stereo not given) [3-(Dodecenyl)dihydro-2,5-furandione] (200 µM) | 16 ± 37
13 | COc1cc(Nc2c(C#N)cnc3cc(OCCCN4CCN(C)CC4)c(OC)cc23)c(Cl)cc1Cl [Bosutinib] (100 µM) | -7.93 ± 2.6
14 | Cc1ccc(O)c(-n2nc3ccccc3n2)c1 [2-(2H-Benzotriazol-2-yl)-4-methylphenol] (100 µM) | 3.46 ± 3.3
15 | C=C(C)C(=O)Nc1ccc(Cl)c(Cl)c1 [Chloranocryl] (100 µM) | 0.25 ± 0.41
16 | CCCCCCCCCCCCO [1-Dodecanol] (100 µM) | 9.85 ± 8.8
17 | CC/C=C\C/C=C\C/C=C\CCCCCCCC(=O)OCC [Ethyl linolenate] (10 µM) | -3.84 ± 2.1
18 | Nc1ccccc1N [1,2-Phenylenediamine*] (200 µM) | 161 ± 20
19 | Cc1ccc(O)c2ncccc12 [Tiliquinol] (10 µM) | 26.6 ± 6.2
20 | CCC1OCC(COc2ccc(Oc3ccccc3)cc2)O1 (stereo not given) [Diofenolan] (10 µM) | -6.06 ± 5.8

Row | SMILES | CD54 surface expression induction
21 | O=C(NS(=O)(=O)/C=C/c1ccccc1)c1ccc(F)cc1Cl (200 µM) | 1.54 ± 2.2
22 | O=C(O)c1cccnc1Nc1cccc(C(F)(F)F)c1 [Niflumic acid] (100 µM) | -11.5 ± 10
23 | O=[N+]([O-])c1cc(N(CCO)CCO)ccc1NCCO (200 µM) | 3.92 ± 4.8
24 | O=C1c2ccccc2C(=O)C1c1ccc2ccccc2n1 [D & C Yellow II] (10 µM) | -4.43 ± 3.6
25 | CC(=O)Oc1ccc(C2(c3ccc(OC(C)=O)cc3)C(=O)Nc3ccccc32)cc1 [Oxyphenisatin acetate] (100 µM) | 9.56 ± 1.9
26 | O=C1Nc2ccccc2C1(c1ccc(O)cc1)c1ccc(O)cc1 [Oxyphenisatin] (100 µM) | 15.6 ± 12
27 | Oc1c(I)cc(Cl)c2cccnc12 [Clioquinol] (100 µM) | 141 ± 67
28 | CCCCNC(=S)NCCCC [N,N'-Dibutylthiourea] (10 µM) | -6.77 ± 3.8
29 | CCCCCCCC(=O)Oc1c(Br)cc(C#N)cc1Br [Bromoxynil octanoate] (100 µM) | -3.81 ± 2.4
30 | c1ccc(SCCSc2ccccc2)cc1 [1,2-Bis(phenylthio)ethane] (100 µM) | -6.44 ± 3
31 | CCN(CC)CCOc1ccc2c(c1)C(=O)c1cc(OCCN(CC)CC)ccc1-2 [Tilorone] (200 µM) | 79.8 ± 17
32 | CC(C)c1ccc2cc(C(C)C)ccc2c1 [2,6-Diisopropylnaphthalene] (200 µM) | 10.1 ± 1.7
33 | CC(=O)C1(C)CC2=C(CCCC2(C)C)CC1C (stereo not given) (100 µM) | 4.57 ± 4.8
34 | CCCCc1ccc2[nH]c(NC(=O)OC)nc2c1 [Parbendazole*] (200 µM) | 262 ± 39
35 | O=C(O)Cn1c(C(=O)Nc2nc(-c3ccccc3Cl)cs2)cc2ccccc21 [Lintitript] (100 µM) | 1.24 ± 1.1
36 | CCN(CC)CCSC(=O)C(c1ccccc1)c1ccccc1 [Thiphenamil] (200 µM) | 99.2 ± 12
37 | Nc1cc(Cl)c(O)c(Cl)c1 [4-Amino-2,6-dichlorophenol] (100 µM) | 18 ± 2
38 | Cc1cc(C2(c3cc(C)c(O)cc3C)OS(=O)(=O)c3ccccc32)c(C)cc1O [p-Xylenol blue] (200 µM) | 8.91 ± 6.7
39 | C/C=C/C=C/CCCCCCCO [Codlelure] (200 µM) | -18.9 ± 4
40 | COC(=O)Nc1nc2cc([S+]([O-])c3ccccc3)ccc2[nH]1 (stereo not given) [Oxfendazole] (100 µM) | 17.4 ± 3.6
